Where “and” joins values, the source holds several entries; their conditions need not be identical. Equal values may be shown once. Values without a mark were called inactive. Calls of active or inactive are those of the source. How the calls were made is not given here.
Assays:
[1] = target: Nuclear receptor subfamily 1 group I member 2 (Rattus norvegicus) (UniProt Q9R1A7); test: qHTS assay for small molecule activators of the rat pregnane X receptor (rPXR) signaling pathway (AID 651751); settings: rPXR reporter cells, luciferase (One-Glo), 24 h
[2] = qHTS assay for small molecule activators of the human pregnane X receptor (PXR) signaling pathway (AID 720659); settings: DPX-2 HepG2 CYP3A4-luciferase, 24 h; series mostly up to 92.3 µM
Further: 0% is about no effect.

Nuclear receptor subfamily 1 group I member 2 (Rattus norvegicus), sequence (Q9R1A7 whole entry, looked up): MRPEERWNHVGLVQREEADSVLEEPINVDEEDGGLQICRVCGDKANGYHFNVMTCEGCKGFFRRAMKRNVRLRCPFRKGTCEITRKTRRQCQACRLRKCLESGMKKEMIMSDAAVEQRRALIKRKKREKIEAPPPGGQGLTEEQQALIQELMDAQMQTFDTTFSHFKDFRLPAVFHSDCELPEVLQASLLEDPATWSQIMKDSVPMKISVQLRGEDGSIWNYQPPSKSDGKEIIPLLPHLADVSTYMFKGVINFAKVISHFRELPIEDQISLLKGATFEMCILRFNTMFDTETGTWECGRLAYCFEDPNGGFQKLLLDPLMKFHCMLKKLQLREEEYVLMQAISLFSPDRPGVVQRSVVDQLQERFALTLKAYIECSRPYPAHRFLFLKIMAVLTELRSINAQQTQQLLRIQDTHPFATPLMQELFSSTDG

| Compound | max response [1] | outcome [2] |
| --- | --- | --- |
| COCC(C)N(C(=O)CCl)c1c(C)csc1C (stereo not given) | 2.96% |  |
| Clc1ccccc1Cl | 6.34% | inactive |
| COC1=CC(=O)O[C@@H](/C=C/c2ccccc2)C1 |  | inactive |
| C[C@H]1CCC[C@H](O)CCCCCc2cc(O)cc(O)c2C(=O)O1 | -2.32% |  |
| O=C/C=C/c1ccccc1 | -2.3% and 9.18% | inactive |
| O=c1[nH]c(=O)n(Cl)c(=O)n1Cl | -4.63% | inactive |
| CCCSP(=O)(OCC)SCCC | 5.9% |  |
| C=CCN=C=S | 3.71% | inactive |
| ClC(Cl)(Cl)Cl |  | inactive |
| [O]=[Cd] | 0.17% | inactive |
| ClCC1CO1 (stereo not given) | 1.11% | inactive |
| NNC(N)=O | 4.4% | inactive |
| O=C(O)c1cc[c]([Hg][Cl])cc1 | -6.42% | inactive |
| S=C=S | -0.686% | inactive |
| CC[C@H](C)[C@H]1O[C@]2(C=C[C@@H]1C)C[C@@H]1C[C@@H](C/C=C(\C)[C@@H](O[C@H]3C[C@H](OC)[C@@H](O[C@H]4C[C@H](OC)[C@@H](O)[C@H](C)O4)[C@H](C)O3)[C@@H](C)/C=C/C=C3\CO[C@@H]4[C@H](O)C(C)=C[C@@H](C(=O)O1)[C@]34O)O2 |  | inactive |
| Oc1cc(Cl)c(Cl)cc1Cl | 6.93% and 2.63% | inactive |
| C[C@]12CCC(=O)C[C@@H]1CC[C@@H]1[C@@H]2CC[C@]2(C)[C@@H](O)CC[C@@H]12 | 6.67% and 13% |  |

| Compound | max response [1] | outcome [2] |
| --- | --- | --- |
| CC(C)(C)c1cc(O)ccc1O | 3.84% and -2.04% and 0.779% |  |
| O=CC=O | -6.34% | inactive |
| O=C(O)C(Cl)(Cl)Cl | 6.71% and 3.85% | inactive |
| O=Cc1ccco1 | 4.33% | inactive |
| COc1ccc2c(c1OC)C(=O)OC2C1c2cc3c(cc2CCN1C)OCO3 (stereo not given) | 3.69% |  |
| ClC=C(Cl)Cl | 1.22% and -1.96% | inactive |
| O=C1C[C@@H]2OCC=C3CN4CC[C@]56c7ccccc7N1[C@H]5[C@H]2[C@H]3C[C@H]46 | 0.534% |  |
| O=C1CCO1 | -3.35% | inactive |
| O=[N+]([O-])c1ccc(F)c([N+](=O)[O-])c1 |  | inactive |
| O=C1C=CC(=O)C=C1 | 0.171% | inactive |
| CCCCCl | -2.58% | inactive |
| CCOC(=O)c1ccccc1C(=O)OCC | 2.54% and 6.22% and -3.04% | inactive |
| CCCCCCCCOC(=O)c1ccccc1C(=O)OCCCCCCCC | -1.02% and 3.16% | inactive |
| C[C@H]1CC[C@@H]2[C@@H](C)[C@H]3[C@H](C[C@H]4[C@@H]5CC=C6CC(O[C@@H]7O[C@H](CO)[C@H](O)[C@H](O[C@@H]8O[C@H](CO)[C@@H](O)[C@H](O)[C@H]8O)[C@H]7O[C@H]7O[C@@H](C)[C@H](O)[C@@H](O)[C@H]7O)CC[C@]6(C)[C@H]5CC[C@]34C)N2C1 (stereo not given in full) |  | inactive |
| N#CN | 6.95% | inactive |
| CC(C)CCON=O | 1.54% | inactive |
| O=[N+]([O-])C(Br)(CO)CO |  | inactive |

— PubChem BioAssay (NCATS)
